Eight sequences from the supplement of paper PMC6555819 can be followed below.

What all share (assay): PBM binding z-score (relative to random genomic background probes); higher = stronger binding; sequences stand for … in GC…GCGATTGACAGCGTAGAATGAAGG
For assay [1], the system named is FXR:RXRa (NR concentration 270 nM, RXRa partner concentration 90 nM). The method in brief: (§1)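 Ligand-free nuclear receptor dimers were bound for 1 h to custom Agilent 4×180K protein-binding microarrays. Detection used antibodies against each partner (one per run). Binding z-scores rest on regression-normalized fluorescence, with random background probes as the reference.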

Assay [2] relates to LXRa:RXRa (NR concentration 270 nM, RXRa partner concentration 90 nM). The method in brief:
as §1

The test system of assay [3] is LXRa homodimer (NR concentration 270 nM). The method in brief: as §1
The subject of assay [4] is LXRb:RXRa (NR concentration 270 nM, RXRa partner concentration 90 nM). The method, boiled down: as §1
In assay [5] the test system is LXRb homodimer (NR concentration 270 nM). The method in brief:
as §1

The test system of assay [6] is PPARg:RXRa 270nM:90nM, anti-RXR (NR concentration 270 nM, RXRa partner concentration 90 nM). The method, boiled down: as §1
For assay [7], the system named is PPARg:RXRa 30nM:10nM, anti-RXR (NR concentration 30 nM, RXRa partner concentration 10 nM). The method, boiled down: as §1
The test system of assay [8] is PPARg:RXRa 90nM:30nM, anti-RXR (NR concentration 90 nM, RXRa partner concentration 30 nM). The method in brief:
as §1

In assay [9] the test system is PPARg:RXRa DBDmut IVT, anti-RXR (DBD mutation: RXRa K156A/R161A, NR concentration 270 nM, RXRa partner concentration 90 nM). The method, boiled down:
as §1

Assay [10] has as its system PPARg:RXRa IVT, anti-PPARg (NR concentration 270 nM, RXRa partner concentration 90 nM). The method in brief: as §1
Assay [11] has as its system PPARg DBDmut:RXRa IVT, anti-PPARg (DBD mutation: PPARg1 K132A/R137A, NR concentration 270 nM, RXRa partner concentration 90 nM). The method, boiled down:
as §1

Assay [12] relates to PPARg DBDmut IVT, anti-PPARg (DBD mutation: PPARg1 K132A/R137A, NR concentration 270 nM). The method in brief:
as §1

In assay [13] the test system is PPARg homodimer (NR concentration 180 nM). The method in brief: as §1
The subject of assay [14] is PXR homodimer (NR concentration 270 nM). The method, boiled down: as §1
In assay [15] the test system is RARa homodimer (NR concentration 270 nM). The method in brief: as §1
For assay [16], the system named is RARb:RXRa (NR concentration 270 nM, RXRa partner concentration 90 nM). The method in brief:
as §1

Assay [17] deals with PPARa:RXRa (NR concentration 270 nM, RXRa partner concentration 90 nM). The method in brief: as §1
For assay [18], the system named is PPARg:RXRa (NR concentration 180 nM, RXRa partner concentration 90 nM). The method in brief:
as §1

Assay [19] deals with PXR:RXRa (NR concentration 270 nM, RXRa partner concentration 90 nM). The method, boiled down: as §1
Assay [20] deals with RARa:RXR (NR concentration 270 nM, RXRa partner concentration 90 nM). The method, boiled down:
as §1

For the sequence TGAATGAGGTTAAAGGTCAGGGAACGTGGCGTCG, the PBM binding z-score in assay [1] worked out at 7.23; in assay [2], 6; in [3] it was 2.34; in assay [4], 5.35; in assay [5], 1.05; in assay [6] it was 9.95. Further, the PBM binding z-score was found to be 12.2 in [7]; 12.1 in assay [8]; 3.7 in assay [9]; 6.46 in [10]; 1.94 in assay [11]; 1.25 in assay [12]. The PBM binding z-score in [13] is 5.36; in assay [14], 1.01; in assay [15], 3.29; in assay [16] it was 5.08.
For the sequence CTATGTAGGTTAAGGCGGTCATTCAGTTTGAAAG, the PBM binding z-score came out at 1.17 in assay [1]; 2.21 in assay [2]; 1.95 in assay [3]; 1.37 in [4]; 3.24 in [17]; 4.29 in assay [18]. The PBM binding z-score was 4.25 in assay [6]; 1.38 in [7]; 3.3 in [8]; 6.74 in [9]; 6.69 in assay [10]; 0.855 in assay [13]. In addition, the PBM binding z-score in assay [19] is 1.37; in [14], 2.41; in assay [20], 0.782; in assay [15], -0.289; in assay [16], 1.62.
Turning to CTTACTGGGCCAAAGGTCATTGATTCCAATGCTC, the PBM binding z-score in [1] stood at 5.59; in [2], 5.54; in assay [3] it was 4.28; in assay [4] it was 5.06; in assay [5], 0.936; in [6] it was 11.2. Besides, the PBM binding z-score came out at 14.3 in [7]; 13.6 in assay [8]; 7.41 in assay [9]; 8.39 in assay [10]; 2.55 in [11]; 2.05 in assay [12]. In addition, the PBM binding z-score in assay [13] came out at 5.08; in [19], 5.66; in [14] it was 2.72; in assay [20], 7.06; in [15], 1.85; in [16] it was 4.62.
TTACCAAGGTGAAAGGTCATTGATGCACGCCTTG: the PBM binding z-score worked out at 6.65 in [1]; 6.17 in assay [2]; 4.61 in [3]; 5.39 in assay [4]; 1.12 in assay [5]; 9.21 in assay [6]. The PBM binding z-score in assay [7] turned out to be 9.49; in assay [8], 10.9; in assay [9], 2.98; in assay [10], 6.12; in [11], 1.63; in assay [12] it was 2.28. The PBM binding z-score in assay [13] is 5.67; in [19] it was 6.35; in assay [14], 2.25; in assay [15], 2.09; in [16], 4.86.
Consider AGTGAAAGTTCAGGACGAGGTAACGTAAAGCACG, for which the PBM binding z-score was determined as 3.78 in assay [1]; 3.69 in [2]; 1.17 in assay [3]; 1.94 in assay [4]; 0.34 in assay [5]; 3.61 in [18]. Besides, the PBM binding z-score in assay [6] was 4.03; in assay [7] it was 1.48; in [8], 2.89; in assay [9], -0.565; in assay [10], 1.36; in [11], 0.759. The PBM binding z-score in [12] is 0.589; in assay [13], 1.57; in [14] it was 1.41; in [20] it was 2.9; in assay [15], 0.544; in assay [16], 4.14.
As to CTATGTAGGTTTAGGGGGTCATTCAGTTTGAAAG, the PBM binding z-score is 4.33 in [1]; 4.71 in [2]; 4.34 in assay [3]; 5.97 in [4]; 5.41 in assay [17]; 4.01 in [18]. In addition, the PBM binding z-score in assay [6] came to 5.15; in [7], 2.66; in [8], 4.77; in assay [9] it was 3.47; in assay [10], 4.95; in assay [13], 3.1. Also, the PBM binding z-score in assay [19] amounted to 5.4; in assay [14], 9.15; in assay [20] it was 5.1; in assay [15] it was 1.56; in [16], 2.93.
CCGAGTAGGTTACGAGGGGGTATTCAGTGCGAAT: the PBM binding z-score was determined as 1.23 in [1]; 5.34 in [2]; 0.455 in [3]; 4.28 in assay [4]; 2.87 in assay [17]; 1.8 in assay [18]. Moreover, the PBM binding z-score stood at 3.05 in [6]; 1.22 in assay [7]; 1.9 in [8]; 4.05 in assay [9]; 4.17 in assay [10]; 1.24 in assay [13]. The PBM binding z-score in assay [19] is 2.91; in assay [14], 0.693; in [20], 1.99; in assay [15] it was 0.377; in assay [16] it was 1.51.
Consider CGAACTAGGTCAAAGGGCAGTGAAAGGCGACGTA, for which the PBM binding z-score in assay [1] is 5.16; in assay [2], 3.62; in assay [3], -0.00961; in [4], 2.68; in assay [5], -0.302; in [6] it was 10.2. For the same sequence, the PBM binding z-score in assay [7] worked out at 10.2; in [8], 11.2; in assay [9], 8.19; in [10] it was 8.52; in assay [12] it was 0.155; in assay [13] it was 2.2. Besides, the PBM binding z-score in assay [19] was 2.96; in [14], -0.191; in assay [20] it was 4.78; in [15], -0.269; in assay [16], 4.31.
